According to PubChem BioAssay (NCATS):
Records with an inconclusive call do not appear. Activity calls are given as the source filed them. Unless noted, calls follow the shape of the dose curve; as a rule, active = well fitted curve in the direction sought with a large enough effect; inconclusive = small, poorly fitted or top-dose-only effect, or another doubt; inactive = no such curve, though single readings can be large; an effect the other way counts as inactive or inconclusive.

Experiments:
[1] = MultiTox-Fluor Cytotoxicity Assay - LYMP1-001 - Live Cells (AID 947)
[2] = Cell Viability - LYMP1-002 - Assay at 16 hr (AID 948)
Summary of the method: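 Human lymphoblastoid cells (LYMP1-002), 2500/well, were preincubated 5 hr at 37 C, then exposed to compounds for 16 hr at 37 C in complete medium. Cellular ATP was read by CellTiter-Glo luminescence after 30 min at room temperature; AC50 from Hill fits.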

[3] = MultiTox-Fluor Cytotoxicity Assay - LYMP1-002 - Live Cells (AID 955)
Summary of the method: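 Cytotoxicity in the human lymphoblastoid line LYMP1-002 is measured as loss of live-cell protease activity after 16 h treatment in complete culture medium. AC50 is derived from Hill-equation fits of qHTS concentration-response data.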

[4] = MultiTox-Fluor Cytotoxicity Assay - LYMP1-002 - Dead Cells (AID 960); also: nearly all actives have a fitted effect of over 60% in size
Summary of the method: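 Acute cytotoxicity in a human lymphoblastoid line is scored as rising dead-cell protease signal after 16 hr exposure at 37 C, measured fluorometrically (485/520).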

[5] = MultiTox-Fluor Cytotoxicity Assay - LYMP1-003 - Dead Cells (AID 961); also: nearly all actives have a fitted effect of over 70% in size
Summary of the method: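 Dead-cell protease release, detected as bis-AAF-R110 fluorescence at 485/520 nm, was measured in LYMP1-003 cells after 16 h compound treatment at 37 C. AC50 values came from Hill-modeled qHTS curves normalized to DMSO (0%) and 15 uM tetraoctylammonium bromide (100%).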

[6] = MultiTox-Fluor Cytotoxicity Assay - LYMP1-003 - Live Cells (AID 962);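 also: cytotoxic hits lower the live-cell protease signal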
Summary of the method: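 Cells plated at 2500 per well and incubated 5 hr; compounds added and incubated 16 hr at 37 C; MultiTox-Fluor reagent added for 60 min at room temperature; fluorescence of liberated AFC measured at 405/510 nm.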

[7] = Cell Viability - LYMP1-003 - Assay at 24 hr (AID 963)
Summary of the method: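 Acute toxicity in LYMP1-003 lymphoblastoid cells: 24 hr compound treatment at 37 C, ATP measured with CellTiter-Glo after 30 min at room temperature. AC50 derived by fitting the Hill equation to qHTS titrations.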

[8] = Cell Viability - LYMP1-003 - Assay at 40 hr (AID 964); also: series mostly up to about 92 µM; nearly all actives have a fitted effect of over 60% in size
Summary of the method: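 This qHTS cytotoxicity screen treats human lymphoblastoid cells (LYMP1-003) with compounds for 40 hr and quantifies cellular ATP via luciferase luminescence.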

[9] = Cell Viability - LYMP2-003 (AID 965);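 also: cells exposed to compounds for 24 h before reading; nearly all actives have a fitted effect of over 50% in size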
Summary of the method: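 Human lymphoblastoid cells (2500/well) were pre-incubated 5 hr at 37 C, then exposed to compounds over a concentration range for 24 hr at 37 C. Intracellular ATP was read by CellTiter-Glo luminescence; AC50 came from Hill-equation fits.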

[10] = Cell Viability - LYMP2-004 (AID 966); also: nearly all actives have a fitted effect of over 65% in size
Summary of the method: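 Acute toxicity is scored as a concentration-dependent drop in intracellular ATP, quantified by luciferase luminescence, in human lymphoblastoid cells exposed to compound for 24 hr. AC50 derives from Hill-equation modelling.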

[11] = Cell Viability - LYMP2-005 (AID 967); also: series mostly up to about 92 µM
Summary of the method: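 CellTiter-Glo luminescence (cellular ATP) read-out; LYMP2-005 lymphoblastoid cells, 2500/well, 5 h pre-incubation, then 24 h compound exposure at 37 C in complete medium. Tetraoctylammonium bromide positive control; AC50 by standard Hill fit.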

[12] = Cell Viability - LYMP2-009 (AID 968); also: series mostly up to about 92 µM; nearly all actives have a fitted effect of over 55% in size
[13] = Cell Viability - LYMP2-011 (AID 969); also: nearly all actives have a fitted effect of over 60% in size
Summary of the method: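 Acute toxicity is scored as a concentration-dependent drop in intracellular ATP of a human lymphoblastoid line after 24 hr treatment. Values are AC50s modeled with the Hill equation.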

[14] = Cell Viability - LYMP2-013 (AID 970); also: series mostly up to about 92 µM; nearly all actives have a fitted effect of over 55% in size
Summary of the method: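 Acute toxicity was measured in human lymphoblastoid cells (2500/well) exposed to compound titrations for 24 hr, with ATP luminescence (CellTiter-Glo) as read-out and AC50 fitted by Hill equation.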

[15] = Cell Viability - LYMP2-015 (AID 971); also: nearly all actives have a fitted effect of over 55% in size
Summary of the method: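 Acute toxicity was scored as a concentration-dependent drop in intracellular ATP in lymphoblastoid cells after 24 hr compound exposure in complete medium. Detection used CellTiter-Glo luciferase luminescence.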

[16] = Cell Viability - LYMP2-017 (AID 972); also: series mostly up to about 92 µM; nearly all actives have a fitted effect of over 55% in size
Summary of the method: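 Steps: plate 2500 lymphoblastoid cells per well; incubate 5 hr at 37 C; add compound across a concentration series and incubate 24 hr at 37 C; add CellTiter-Glo and read luminescence after 30 min at room temperature; fit Hill curves for AC50.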

[17] = Cell Viability - LYMP2-019 (AID 973); also: nearly all actives have a fitted effect of over 55% in size
Summary of the method: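 Cells plated at 2500/well and allowed 5 hr at 37 C before compound addition. After 24 hr incubation, CellTiter-Glo reagent was added, plates sat 30 min at room temperature, and luminescence was recorded.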

[18] = Cell Viability - LYMP2-021 (AID 974)
Summary of the method: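 Concentration-response cytotoxicity in a human lymphoblastoid line: 24 hr treatment at 37 C in complete culture medium, tetraoctylammonium bromide as positive control, luminescent ATP quantitation as viability measure.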

[19] = Cell Viability - LYMP2-023 (AID 975)
Summary of the method: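 Concentration-dependent drop in intracellular ATP measures acute cytotoxicity in a human lymphoblastoid line treated for 24 hours in complete culture medium. AC50 values are taken from Hill-equation fits of qHTS data.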

[20] = biological target: Pyruvate kinase PKM (Homo sapiens) (UniProt P14618); assay: qHTS Assay for Activators of Human Muscle Pyruvate Kinase (AID 954; active = well fitted curve in the direction sought with a large enough effect, not every such curve was filed as active)
Summary of the method: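 Human PKM2 activity is measured as ATP generation, detected by luciferase-coupled luminescence. The enzyme (0.1 nM) acts on 0.5 mM PEP and 0.1 mM ADP for 1 h at ambient temperature; data are normalized to uninhibited and full-inhibition wells.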

Measured: outcome

Chain of Pyruvate kinase PKM (Homo sapiens) (P14618 whole entry, looked up): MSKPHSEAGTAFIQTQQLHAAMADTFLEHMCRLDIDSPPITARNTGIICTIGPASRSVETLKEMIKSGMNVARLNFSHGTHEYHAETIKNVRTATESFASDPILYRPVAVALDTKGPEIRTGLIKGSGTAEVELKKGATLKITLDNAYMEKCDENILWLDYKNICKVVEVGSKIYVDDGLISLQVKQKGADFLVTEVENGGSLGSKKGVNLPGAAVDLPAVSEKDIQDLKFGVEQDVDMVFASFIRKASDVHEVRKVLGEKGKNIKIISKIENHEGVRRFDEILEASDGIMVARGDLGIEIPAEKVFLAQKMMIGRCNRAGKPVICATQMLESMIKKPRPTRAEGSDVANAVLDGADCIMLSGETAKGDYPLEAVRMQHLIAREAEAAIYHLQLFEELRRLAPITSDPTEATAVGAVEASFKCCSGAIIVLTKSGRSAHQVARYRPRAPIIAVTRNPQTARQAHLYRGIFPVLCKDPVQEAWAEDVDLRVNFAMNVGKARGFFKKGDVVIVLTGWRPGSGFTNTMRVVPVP

CN(C)Cc1ccccc1
not listed: [20]
inactive: all other assays above

CN[C@H]1CC[C@@H](c2ccc(Cl)c(Cl)c2)c2ccccc21
inactive: [20]

O=C(O)CC(O)(CC(=O)O)C(=O)O
not listed: [14] | [15] | [17] | [18] | [20]
inactive: all other assays above

C=Cc1ccccc1
not listed: [11] | [20]
inactive: all other assays above

CCCCCCCCCC(=O)O
not listed: [20]
inactive: all other assays above

COC(C)=O
not listed: [20]
inactive: all other assays above

Cc1ccc(OC[C@H](O)[C@H](C)NC(C)C)c2c1CCC2
inactive: [20]

NCCCC(=O)O
inactive: [20]
